According to PubChem BioAssay AID620 (Sanford-Burnham Center for Chemical Genomics, 2007):
Among all 87,000 compounds or so, about 360 (0.41%) were called active. This excerpt belongs to a sample that is enriched for actives. Unmarked numbers belong to inactive results. Rule as the data show it: active = cytotoxicity above about 50%; inactive = the rest.

Experiment: HT1080 cell viability loss – fluorescence readout (AID 620);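 also: cells exposed to compound overnight then 4 h with Alamar Blue; 0% = vehicle DMSO and 100% = killing control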
Conditions: at 10 µM, active compounds read high
Work on `O=C(Nc1cc(C(F)(F)F)ccc1N1CCOCC1)c1c(F)c(F)c(F)c(F)c1F` yielded a cytotoxicity of 1.3%. For `Oc1ccc(Nc2nc(-c3ccc4ccccc4c3)cs2)cc1`, the cytotoxicity was 53.6% (active). With `COC(F)(C(=O)Nc1ccc2c(c1)C(=O)NC2=O)C(F)(F)F` (centres undefined) the cytotoxicity was 0.1%. For `COc1ccc(C2=Nn3c(nnc3-c3ccc(OC)cc3)SC2)cc1`, the cytotoxicity was 62.4% (active). In the case of `O=C(Nc1ccc(N2CCCC2)c(Cl)c1)c1ccc(Br)o1`, the cytotoxicity is reported as 12.7%. In the case of `CCOc1ccc(OCC)c(NC(=O)CN(C)S(=O)(=O)c2cnc[nH]2)c1`, the cytotoxicity is reported as 11.3%. `CCn1c(SCC(=O)Nc2ccccc2)nc2c1c(=O)n(C)c(=O)n2C` gave a cytotoxicity of -1.6%. In the case of `CCOC(=O)C(C)Oc1cccc2c(=O)n(CC(=O)N3CCc4ccccc43)ccc12` (centres undefined), the cytotoxicity is reported as 4.2%. Compound `CCN(CC)S(=O)(=O)c1cccc(C(=O)Nc2ccc(Cl)cn2)c1` has a cytotoxicity of -7.6%. Work on `O=C(OCC(=O)N1CCN(c2ccccc2)CC1)C1=COCCO1` yielded a cytotoxicity of -8.1%. `CCOC(=O)C1CCN(C(=O)Nc2ccc3nc(C)c(C)nc3c2)CC1` gave a cytotoxicity of 2.9%. Work on `CCc1ccc(C2(O)CC(C(F)(F)F)=NN2C(=O)Cc2ccc([N+](=O)[O-])cc2)cc1` (centres undefined) yielded a cytotoxicity of 2.2%. In the case of `Cc1c(C(=O)OCc2ccccc2)[nH]c2c1C(=O)CC(c1ccco1)C2` (centres undefined), the cytotoxicity is reported as 67.8% (active). With `COc1ccc(OC)c(NC(=O)c2[nH]c(C)c(C(C)=O)c2C)c1` the cytotoxicity was 11.3%. `COc1ccc(C2C3=C(CC(C)(C)CC3=O)Oc3ncn(CCCn4ccnc4)c(=N)c32)cc1` (centres undefined) showed a cytotoxicity of 20.5%. `CC1=CC(C)(C)N(C(=O)CSc2nccn2C)c2cc(C)ccc21` gave a cytotoxicity of -6.8%. Work on `CCN(CC)c1ccc(C(=S)N2CCN(c3ccccc3)CC2)cc1` yielded a cytotoxicity of -2.9%. `COc1ccc(C(=O)/C=C(\N)C(F)(F)F)c(O)c1` gave a cytotoxicity of -3.6%. In the case of `Cc1ccc2cc3c(N)c(C(=O)N4CCOCC4)sc3nc2c1`, the cytotoxicity is reported as 3.2%. `O=S(=O)(c1cccc(-c2nc3ccccc3s2)c1)N1CCOCC1` showed a cytotoxicity of -1%. In the case of `CC(/C=N/NC(=O)c1n[nH]c2c1CCC2)=C\c1ccccc1`, the cytotoxicity is reported as 71.7% (active). In the case of `Cc1cccc(NS(=O)(=O)c2cc(C(=O)N3CCN(C)CC3)ccc2C)c1`, the cytotoxicity is reported as -3.1%. `O=C(CCNS(=O)(=O)c1ccccc1F)NCc1ccc2c(c1)OCO2` showed a cytotoxicity of -0.4%. `CCCOc1c(OC)cccc1C1CC(=O)Nc2cc3c(cc21)OCO3` (centres undefined) gave a cytotoxicity of -2.6%. Compound `O=C(OCC(=O)N1CCc2ccccc21)c1cccnc1Cl` has a cytotoxicity of -2.9%. For `CCCCOc1ccccc1NC(=O)Cn1c(-c2nonc2N)nc2ccccc21`, the cytotoxicity was 24.5%. `Cc1ccc(C(=O)N2c3ccccc3N(Cc3ccccc3)C(=O)C2(C)C)cc1` gave a cytotoxicity of -12.6%. `Cc1cccc(N(C)C(=O)COc2cc(=O)n(C)c3ccccc23)c1` gave a cytotoxicity of 2%. `O=C(CC1(O)C(=O)Nc2cc(Cl)cc(Cl)c21)c1ccccc1O` (centres undefined) gave a cytotoxicity of -66.6%. Compound `Cc1cccc(OCCn2c(NC(=O)c3ccco3)nc3ccccc32)c1` has a cytotoxicity of 5.5%. `Cc1cc(C(=O)CNCc2ccco2)c(C)n1-c1ccc(F)cc1` gave a cytotoxicity of 2.4%. `COc1cccc(C(=O)Nc2ccc(F)cc2F)c1` showed a cytotoxicity of -7.7%. With `Cn1c(SCC(=O)N2CCCc3ccccc32)nnc1-c1c[nH]c2ccccc12` the cytotoxicity was 2.9%. `Cc1ccc(-n2c(SCC(=O)OC(C)C)nnc2-c2cnccn2)cc1` showed a cytotoxicity of 0.6%. In the case of `CCOC(=O)c1[nH]c(C)c(C(=O)OCC)c1C`, the cytotoxicity is reported as 2.3%. Compound `COc1ccc2cc(-c3nc4ccccc4n3C)c(=O)oc2c1` has a cytotoxicity of -1.5%. Work on `N#CC1=C(N)Oc2cc3ccccc3cc2C1c1cccnc1` (centres undefined) yielded a cytotoxicity of 47.6%. `O=C(Cn1nnc(-c2ccccc2NC(=O)c2cccs2)n1)Nc1ccccc1` showed a cytotoxicity of 0.3%. `CC1=C(C(=O)OCc2ccccc2)C(c2ccco2)C2=C(CC(C)(C)CC2=O)N1` (centres undefined) showed a cytotoxicity of -6.1%. With `CC(C)(C)c1nc(CN2CCOCC2)ccc1O` the cytotoxicity was -2.2%. In the case of `Cc1ccc(Cc2c(C)nc3nc(SCC(=O)NCc4ccco4)nn3c2C)cc1`, the cytotoxicity is reported as 69.7% (active). In the case of `O=C(CN(C1CCCCC1)S(=O)(=O)c1ccccc1)NCc1cccnc1`, the cytotoxicity is reported as 1.3%. In the case of `COC(=O)c1ccc(Oc2cc(C)nc(-n3nc(C)cc3C)n2)cc1`, the cytotoxicity is reported as 68.3% (active). Compound `Cc1ccc2c(c1)[C@H]1OCC[C@H]1[C@@H](c1ccncc1)N2` has a cytotoxicity of -2.2%. In the case of `COc1ccc(NC(=O)/C(Cl)=C(/Cl)S(=O)Cc2ccc(C)cc2)cn1` (centres undefined), the cytotoxicity is reported as 92.3% (active). In the case of `CCC(c1nnnn1C1CCCC1)N1CCN(c2ccccc2F)CC1` (centres undefined), the cytotoxicity is reported as -20.4%. `CCNc1nc(NC(C)C)nc(NS(=O)(=O)c2ccc(Cl)cc2)n1` gave a cytotoxicity of -8.8%. `COc1ccc(CN(Cc2cccnc2)S(=O)(=O)c2ccc(-n3cnnn3)c(C)c2)cc1OC` gave a cytotoxicity of -6.9%. Compound `CCOc1cc(C2CC(=O)Nc3cc(C)c(C)cc32)ccc1O` (centres undefined) has a cytotoxicity of -0.2%.
